Measured values from the supplement of paper PMC6555819.

What was measured:
Assay in all cases: PBM binding z-score (relative to random genomic background probes); higher = stronger binding; sequences stand for … in GC…GCGATTGACAGCGTAGAATGAAGG
[1] = tested on: RARb homodimer (NR concentration 270 nM)
In short: (§1)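 Probes were double-stranded and carried 34-nt variable regions with direct-repeat seeds, single-nucleotide variants, half-site ablations and random human genomic background sequences, printed on custom Agilent 4×180K protein-binding microarrays. Arrays were incubated 1 h with ligand-free nuclear receptor dimers in PBS pH 7.4, 2% milk, 0.02% Triton X-100, 1 mM DTT, 0.2 mg/mL BSA and 0.4 mg/ml salmon testes DNA. Antibodies against each partner (one per run) detected binding, and scanned fluorescence was regression-normalized. Binding z-scores use the random background probes as reference.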

[2] = tested on: RARg:RXRa (NR concentration 270 nM, RXRa partner concentration 90 nM)
In short: as §1

[3] = tested on: RARg homodimer (NR concentration 270 nM)
In short: as §1

[4] = tested on: RXRa DBDmut IVT, anti-RXR (DBD mutation: RXRa K156A/R161A, NR concentration 90 nM)
In short: as §1

[5] = tested on: RXRa homodimer (NR concentration 180 nM)
In short: as §1

[6] = tested on: THRa:RXRa (NR concentration 90 nM, RXRa partner concentration 90 nM)
In short: as §1

[7] = tested on: THRa homodimer (NR concentration 90 nM)
In short: as §1

[8] = tested on: VDR homodimer (NR concentration 270 nM)
In short: as §1

Row | Sequence | PBM binding z-score [1] | PBM binding z-score [2] | PBM binding z-score [3] | PBM binding z-score [4] | PBM binding z-score [5] | PBM binding z-score [6] | PBM binding z-score [7] | PBM binding z-score [8]
1 | CGAACTAGGTCAAAGGACTGTGAAAGGCGACGTA | 2.43 | 3.69 | 4.11 | 1.71 | 2.93 | 2.19 | -0.114 | -0.0761
2 | ATATGTAGGTTAGGGGCATTCAGAAAGTAGGGAA | 2.01 | 1.14 | 1.14 | 1.45 | 1.21 | 1.73 | 1.35 | 1.82
3 | CGTCCAAGGTCATAGGAGGTCACTGAAGACAGAT | 5.4 | 7.13 | 7.45 | 4.05 | 7.22 | 5.37 | 3.68 | 5.28
4 | ATATGTAAGTTAGGGTCATTCAGAAAGTAGGGAA | 3.04 | 4 | 3.02 | 2.47 | 5.33 | 4.05 | 2.85 | 3.96
5 | GTACCAAGGTGAATAGGTCGTTGATGAGTAGGCG | 1.89 | 2.73 | 1.44 | 0.0133 | 1.92 | 1.79 | 0.526 | 0.496
6 | CCTACTGGGCCATTGAGAGGTCATTGATCATATG | 3.78 | 4 | 2.63 | 0.642 | 3.13 | 3.06 | 1.26 | 3.78
7 | ATATGTAGGTTAGGGTCATTCAGAAAGTAGGGAA | 3.49 | 4.11 | 3.21 | 2.68 | 5.53 | 3.97 | 3.55 | 4.01
8 | ATCGAAAGGTCGACGAGGTGAGAATACACCGTTT | 3.04 | 4.56 | 4.16 | 1.15 | 4.87 | 4.05 | 0.736 | 0.942
9 | CTATGTAGGTTAAGGGGGTCCTTCAGTTTGAAAG | 1.5 | 1.79 | 1.26 | 0.924 | 1.49 | 2.17 | 0.899 | 1.49
10 | CGAACTAGGTCAAAGGACAGTGACAGGCGACGTA | 3.39 | 4.39 | 5.1 | 1.78 | 3.89 | 2.69 | 0.589 | 0.435
11 | CGAACTAGGTCACCAAGACAGTGAAGAGGTTGGA | 3.11 | 4.04 | 4.97 | 1.29 | 3.06 | 2.74 | 1.28 | 0.496
12 | ATCAAAAGGTCGAAGGTGAGTATACCCACCCGAA | 2.75 | 4.51 | 4.34 | 1.27 | 5.55 | 2.26 | -0.268 | 0.86
13 | AGATGTAGGTTAGGGTCATTCAGAAAGTAGGGAA | 3.52 | 3.98 | 3 | 2.56 | 4.81 | 3.92 | 3.4 | 4.44
14 | CTATGTAGGTTAAGGGGGTCATACAGTTTGAAAG | 3.95 | 5.39 | 4.06 | 2.32 | 6.26 | 4 | 2 | 5.41
15 | CGTCTAAGGTCAGCAGGTCAGTGAAAGCGACGTG | 5.24 | 6.82 | 7.53 | 3.01 | 6.01 | 4.47 | 3.96 | 1.86
16 | ATATGTAGGTTAGCTGGGGTCATTCCGACTAGGC | 3.77 | 4.05 | 2.78 | 1.93 | 5.24 | 4.98 | 3.21 | 5.2
17 | CGTCCAAGGTCAATGCTAGCTCAGTGAAAGCATT | 3.86 | 5.61 | 6.7 | 3.48 | 5.19 | 3.64 | 2.02 | 1.83
18 | CCCAGTAGGTTACGAGGGGGCATTCAGTGCGAAT | 2.13 | 3.35 | 2.76 | 0.746 | 2.04 | 3.89 | 0.525 | 3.62
19 | CCGAGTAGGTTACGAGGGCGCATTCAGTGCGAAT | 0.436 | 0.647 | 0.287 | -0.122 | 0.655 | 0.838 | -0.711 | 0.0173

Row | Sequence | PBM binding z-score [1] | PBM binding z-score [2] | PBM binding z-score [3] | PBM binding z-score [4] | PBM binding z-score [5] | PBM binding z-score [6] | PBM binding z-score [7] | PBM binding z-score [8]
20 | CCGAGTAGCTTACGAGGGGGCATTCAGTGCGAAT | 1 | 1.05 | 0.544 | 1.5 | 0.627 | 1.8 | -0.07 | 2.86
21 | CGTCCAAGGTCAATTCTAGGTCAGTGAAAGCATT | 5.03 | 7.43 | 6.42 | 3.52 | 4.75 | 4.64 | 3.17 | 2.76
22 | GCTGCAAGGTCAACTGATGGTCAGCTAAAGCTCG | 4.71 | 7.17 | 7.04 | 3.75 | 5.7 | 4.18 | 2.31 | 2.53
23 | ATATGTAGGTTCGGGTCATTCAGAAAGTAGGGAA | 2.51 | 2.82 | 2.25 | 2.71 | 3.45 | 3.7 | 2.82 | 4
24 | TCTTGTAGATCAAAGGTCAAGAAAGCCGAAGCCT | 4.47 | 5.63 | 5.37 | 0.913 | 7.17 | 3.42 | 0.378 | 0.514
25 | CGTCCAAGGTCAAGGGCAGTGAAAGAGACTCGAA | 4.22 | 5.8 | 6.3 | 3.02 | 5 | 3.87 | 2.22 | 1.92
26 | CTATGTTGGTTAAGGGGGTCATTCAGTTTGAAAG | 3.86 | 4.63 | 3.46 | 2.63 | 5.18 | 3.75 | 3.17 | 6.63
27 | CCTAGTTGGTCAGGAAGTCACACACCGGATATGA | 1 | 0.765 | 0.857 | 0.171 | 0.568 | 0.226 | 0.522 | 0.457
28 | CTATGTAGGTTAAGGGGGTAATTCAGTTTGAAAG | 1.84 | 2.06 | 1.59 | 1.27 | 1.95 | 2.44 | 1.35 | 1.41
29 | ATGTGTAGGTTAGGGTCATTCAGAAAGTAGGGAA | 3.9 | 4.4 | 3.74 | 2.52 | 5.52 | 4.17 | 3.9 | 4.18
30 | CGAACTAGGTGAAAGGACAGTGAAAGGCGACGTA | 1.15 | 0.833 | 1.07 | -0.365 | 0.373 | 0.672 | -0.413 | -0.349
31 | ACTAGTTGGTCAGCTGAGGTCACACTCAATTCGG | 4.47 | 3.93 | 4.09 | 1.5 | 3.92 | 5.01 | 4.85 | 3.27
32 | ATCTCTAGGTAAAGTTCATTGAAAGATCGATAGA | 1.97 | 2.99 | 3.16 | 2.96 | 2.49 | 1.84 | 0.478 | 4.56
33 | CCGAGTAGGTTACGAGGGGGCATTCATTGCGAAT | 2.05 | 3.01 | 2.09 | 1.21 | 2 | 3.7 | 0.405 | 2.02
34 | GATACAGAGTCAGCTAGAGGCCAGAGTATGGAAA | -0.00482 | 0.958 | 0.249 | -0.732 | -0.0704 | -0.305 | -1.05 | -0.0123
35 | CCGAGTAGGTTACGAGGGGGCACTCAGTGCGAAT | 2.29 | 3.19 | 2.39 | 0.868 | 2.17 | 3.74 | 0.205 | 2.68
36 | CTTACTGGGCCAAAGGTCATTGATTCCAATGCTC | 4.58 | 5.97 | 4.91 | 1.99 | 6.68 | 3.36 | 0.898 | 2.79
37 | CGAACTAGGTCACCAGGACAGAGAAGAGGTTGGA | 3.46 | 4.58 | 5.47 | 1.79 | 3.97 | 3.37 | 1.89 | 0.617
38 | CGTCCAAGCTCAGCAGGTCAGTGAAAGCGACGTG | 1.73 | 0.644 | 1.1 | -0.071 | 0.158 | 0.642 | -0.345 | -0.808

Row | Sequence | PBM binding z-score [1] | PBM binding z-score [2] | PBM binding z-score [3] | PBM binding z-score [4] | PBM binding z-score [5] | PBM binding z-score [6] | PBM binding z-score [7] | PBM binding z-score [8]
39 | CCTAGCAGACCAATCTGGGTCACTCAAGGCTTGA | 1.75 | 0.672 | 0.527 | 0.174 | 0.711 | 2.64 | 0.374 | 0.0917
40 | CCGAGTAGGTTACGAGGGGGCAATCAGTGCGAAT | 2.19 | 3.42 | 2.54 | 1.02 | 2.13 | 3.65 | 0.431 | 2.8
41 | CCAGACAGGTGAAAGGTAACTCCGTCTGGTACGC | 0.693 | 1.23 | 0.537 | -0.24 | 2.07 | 0.859 | -0.16 | -0.193
42 | CGTCGGAGGACAGAAGGTCAGAGCTGTCCGCTTT | 3.36 | 3.56 | 3.38 | 0.338 | 1.83 | 2.08 | -0.192 | 0.136
43 | CGAACTAGGTCACCAGGACAGTGTAGAGGTTGGA | 3.53 | 4.35 | 5.47 | 1.65 | 3.25 | 3.47 | 2.14 | 0.343
44 | ACTTACGGGTCAACGACGTTATAGCACGCGTATA | 2.87 | 5.07 | 4.51 | 1.59 | 5.19 | 2.68 | 0.369 | 0.841
45 | CGAACCAGGTCAAAGGACAGTGAAAGGCGACGTA | 2.94 | 4.32 | 4.33 | 2.36 | 3.81 | 3.21 | 1.24 | 1.15
46 | CGAACTAGGTCAAAGGACGGTGAAAGGCGACGTA | 2.59 | 3.97 | 4.3 | 1.49 | 2.68 | 2.3 | -0.112 | -0.106
47 | TAGCCTAAGTCATGGGCCAGTATACCACGCGAAC | 0.0501 | 0.0528 | 0.13 | -0.416 | 0.289 | -0.0695 | -0.257 | -0.135
48 | CGAACTGGGTCAAAGGACAGTGAAAGGCGACGTA | 2.58 | 3.7 | 3.67 | 0.996 | 3.11 | 1.95 | 0.161 | 0.185
49 | AGTCAAATTTCATCTAGGTAACGTAAGATATGCT | -0.24 | -0.128 | 0.382 | 0.077 | 0.184 | 0.722 | 0.526 | 0.0484
50 | ACTAGTTGTTCAGCTGAGGTCACACACAATTCGG | 4.34 | 3.72 | 3.35 | 1.54 | 4.16 | 4.65 | 5.2 | 2.84
51 | ACTCGGAGGACAAAGGTCAGAACTACGCCAGTGA | 3.96 | 5.75 | 4.61 | 1.08 | 4.75 | 3.28 | 0.786 | 0.984
52 | CCTACTGGGCGAAGGTCATTGATCAGTCAAAGCA | 3.08 | 3.7 | 2.52 | 0.409 | 2.97 | 2.2 | -0.298 | 1.33
53 | CGGACTAGGTCACCAGGACAGTGAAGAGGTTGGA | 3.18 | 4.13 | 5.61 | 1 | 3.39 | 3.14 | 2.14 | 0.337
54 | CGTCCAAGGTCATACGAGGTCAGTGAAGACAGAT | 5.34 | 7.02 | 7.58 | 4.29 | 6.94 | 5.39 | 4.43 | 5.82
55 | CGAGCTAGGTCAAAGGACAGTGAAAGGCGACGTA | 2.82 | 4.31 | 4.87 | 1.29 | 2.99 | 2.3 | 0.253 | 0.416
56 | CGGACTAGGTCAAAGGACAGTGAAAGGCGACGTA | 2.91 | 3.97 | 4.51 | 1.33 | 3.02 | 2.57 | 0.589 | 0.288
57 | CGAACTGGGTCACCAGGACAGTGAAGAGGTTGGA | 2.84 | 4.16 | 4.22 | 0.542 | 3.41 | 2.91 | 0.811 | 0.0235
